Data taken from PubChem BioAssay AID463173 (ICCB-Longwood Screening Facility, Harvard Medical School, 2010).
The whole screen tested about 52,000 compounds, of which about 1,700 (3.3%) were called active. The full list was thinned out, with actives kept by preference. Values without a mark were called inactive. No stated cut-off is given here; in the data, active means survival mostly below about 52% (no sharp cut-off); inactive means mostly above about 56%.

Test system: Wild type
Test: S. aureus survival, RN4220 and DeltatarO strains – OD600, teichoic acid synthesis inhibitors, primary screen (AID 463173)
Conditions: S. aureus RN4220 wild type/DeltatarO growth, OD600, 18 h, active compounds read low, screened at 18.75 µg/mL (by protocol)

Compound	survival
CCN1CCN(c2c(S(=O)(=O)c3ccc(OC)cc3)cnc3cc(OC)c(OC)cc23)CC1	77%
CCn1ccc2c(OCC(=O)Nc3ccccc3C(F)(F)F)cccc2c1=O	80%
CCC(=O)Nc1ccc(-c2nc3ccc(NC(=O)CC)cc3[nH]2)cc1	113%
O=C(Nc1cccc(C(F)(F)F)c1)c1cc(-c2ccc(Cl)cc2)on1	83%
COc1ccccc1N1CCN(C(=O)c2nc(-c3ccc(C)cc3)n3c2CCCCC3)CC1	85%
CCC1CCCCN1C(=O)COc1ccc(F)cc1 (configuration not stated)	113%
O=S(=O)(Nc1cccc(-c2ccc(N3CCCCCC3)nn2)c1)c1ccc(F)cc1	55%
CCC1=Nc2cc(C(=O)N3CCC(C)CC3)ccc2Sc2ccc(C)cc21	-1% (active)
CCOc1ccc(-c2cn3c(n2)sc2cc(C(=O)NCCCN(CC)CC)ccc23)cc1	2% (active)
O=C1CCCC2=C1C(c1ccc3c(c1)OCO3)c1c([nH]c(=O)[nH]c1=O)N2 (configuration not stated)	111%
CC1(C)CC2(C=CC(=O)CC2)CCO1 (configuration not stated)	96%
CCN1CCN(c2ncc3c(n2)CCN(Cc2cc(Br)cs2)C3)CC1	1% (active)
COc1ccc(NC(=O)C2CCCN(S(=O)(=O)c3ccc(F)cc3)C2)cc1 (configuration not stated)	85%
Cc1cc(C)c(NC(=O)C(=O)NCCc2csc(-c3ccc(F)cc3)n2)c(C)c1	76%
CCOc1ccccc1NC(=O)COC(=O)CC(C)(C)CC1=NS(=O)(=O)c2ccccc2N1	63%
CCc1ccccc1NC(=O)c1ccc(Cn2nc(N3CCN(c4ccccc4)CC3)ccc2=O)o1	70%
CCOC(=O)c1c(C)[nH]c(C)c1S(=O)(=O)N1CCC(C(=O)Nc2ccc(OCC)cc2)CC1	-3% (active)
O=C(Nc1cccs1)Nc1cc(C(F)(F)F)ccc1Cl	26%
Cc1ccc(N(C)C(=O)C2CCN(S(=O)(=O)c3cn(C)cn3)CC2)cc1	10% (active)
CCCc1cc(=O)[nH]c2nnc(SC(C)CC)n12 (configuration not stated)	80%
CCOC(=O)c1cnc2c(ccc3ccccc32)c1Nc1ccccc1OCC	109%
Cc1cc(O)c(C(=O)c2cnc3c(c2)COc2ccccc2-3)cc1Cl	64%
CCc1ccc(NC(=O)Cn2c(=O)n(CCCCC(=O)NCc3ccccc3Cl)c(=O)c3ccccc32)cc1	90%
CCCC(O)c1nc2ccccc2n1CCCOc1ccc(Cl)cc1 (configuration not stated)	97%

Compound	survival
Cc1cccc(NC(=O)CCn2cnnn2)c1C	71%
Cc1ccc(C)c(Cn2c3ccccc3c3cnn(CC(=O)NCCC4=CCCCC4)c(=O)c32)c1	82%
O=S(=O)(NCC(c1ccco1)S(=O)(=O)c1cccs1)c1ccc(F)c(C(F)(F)F)c1 (configuration not stated)	32%
CCCCSc1nnc2c(n1)OC(c1ccc(C)s1)Nc1ccccc1-2 (configuration not stated)	56%
O=C(Nc1ccccc1Cl)c1ccc(F)c(S(=O)(=O)NCc2ccc(Cl)c(Cl)c2)c1	69%
O=C(Cn1ncn2c(cc3sccc32)c1=O)NCCc1ccccc1	85%
N=c1n(CCN2CCCCC2)c2ccccc2n1CC(O)COc1ccccc1 (configuration not stated)	144%
O=C(c1cc2nc(-c3ccccc3)cc(-c3ccccc3)n2n1)N1CCCC1	100%
CCOc1ccc(Nc2c(S(=O)(=O)c3ccc(Cl)cc3)cnc3ccc(OCC)cc23)cc1	79%
CNC(=O)C1CCC(Cn2c(=O)c3sccc3n(CC(=O)NCc3ccc(C)cc3)c2=O)CC1 (configuration not stated)	73%
CCOc1ccc(-c2csc(/C(C#N)=C/c3ccc(Br)cc3)n2)cc1	71%
CCOC(=O)c1cc(-c2ccccc2)n(CCC(=O)NCCc2cccc(C)c2)c1C	49%
COc1cc2c(cc1NC(=O)C(C)Oc1ccccc1)oc1ccccc12 (configuration not stated)	1% (active)
CCOc1ccc(NC(=O)c2cc3c(C)nn(-c4ccccc4)c3s2)cc1	78%
Cc1ccccc1NC(=O)Cn1c(=O)n(CCCC(=O)NCc2ccc3c(c2)OCO3)c(=O)c2ccccc21	91%
COc1cccc(Cc2nc3ccccc3nc2SCC(=O)Nc2cccc(C)c2)c1	128%
COc1ccc(CNC(=O)c2cc(Nc3ccc(C)cc3C)nc3ccccc23)cc1	91%
CCOC(=O)c1c(C)oc2ncnc(N3CCN(c4ccccc4)CC3)c12	68%
CCc1ccccc1NC(=O)Nc1cc(C(=O)NCc2ccc(OC)cc2)ccc1N1CCCC1	128%
Cc1ccc(N2C(=O)SC(N(CC(=O)O)c3ccccc3)C2=O)cc1 (configuration not stated)	112%
CCCNC(=O)c1ccc2c(c1)ncn2-c1ccc(C)cc1C	59%
CCCCS(=O)(=O)c1oc(-c2cccs2)nc1S(=O)(=O)c1ccccc1	0% (active)
Cc1csc2nc(COC(=O)c3ccc(F)cc3)cc(=O)n12	81%
